The source of these data is the OligoGym collection.
Further: reference of the scale not given here.

The target of the first assay is FOXK1. In words: pooled miR-30 sensor sort-seq; sequence = guide strand. To be noted: shRNA.
Regarding TTTGATAAAGTAACGGTTCAAA, the sensor-assay potency score (higher = more potent) was -0.935.

TGATAGAGCGACGTGAACTGGA: the sensor-assay potency score (higher = more potent) came to 0.268.

As to ATGAGGAACTCGAACTCGCGGC, the sensor-assay potency score (higher = more potent) was -0.982.

Take TTCTTTGTGATAGAGCGACGTG: the sensor-assay potency score (higher = more potent) was -0.986.

TTTGACTCATCCTTGGGGCTGT: the sensor-assay potency score (higher = more potent) turned out to be 0.206.

In turn, TAAACTGTTCGTGGGAACCGCA gave a sensor-assay potency score (higher = more potent) of -0.882.

TGGATCTTGATGGCCGTGCTGG had a sensor-assay potency score (higher = more potent) of -0.887.

As for TTGCCGGCTAAACTGTTCGTGG, the sensor-assay potency score (higher = more potent) was -1.1.

In turn, TTCAAAGAGAGGTTGTGCCGGA registered a sensor-assay potency score (higher = more potent) of 0.647.

With TTGCTGCAAACTCTGCTGCCAG, the sensor-assay potency score (higher = more potent) is -1.02.

The sequence TTGGGTCGCAAGGAGCTGCAAA displayed a sensor-assay potency score (higher = more potent) of -0.645.

In turn, TTTGGGAATACCGGTACTCTGG displayed a sensor-assay potency score (higher = more potent) of -1.08.

The next assay deals with FOXN4. The description is as above. To be noted: shRNA.
For ATTCCTGACATTATGGATGAGG, the sensor-assay potency score (higher = more potent) was -0.583.

TAGATCTCGCTCACAGGCAGGC: the sensor-assay potency score (higher = more potent) was -0.142.

The sequence TCCTCCATCTTGTCGATGCGGG yielded a sensor-assay potency score (higher = more potent) of -1.47.

Sequence TGAGTTTCGAATAATTCCTGAC came in with a sensor-assay potency score (higher = more potent) of -0.212.

TGAAGCTGTAGATCTCGCTCAC gave a sensor-assay potency score (higher = more potent) of 0.304.

As for TCAGCTTGTCCAACTCCTCAGG, the sensor-assay potency score (higher = more potent) was -0.891.

ATGTTGATGAAGTCTACAGGAG yielded a sensor-assay potency score (higher = more potent) of -1.25.

For the sequence TTGCCATCTGCTGCAGCCGAGG, the sensor-assay potency score (higher = more potent) is -1.85.

Turning to TTGAGATGAATGCACAGCCACG, the sensor-assay potency score (higher = more potent) is -1.27.

Turning to TCAGTGTTCATGTCGGTGCTGA, the sensor-assay potency score (higher = more potent) was -0.14.

As for TTCAGAGACAGGTTGTGCCGCA, the sensor-assay potency score (higher = more potent) worked out at 0.475.
